Shown are actives, neighbours in structure and some others; about 12% of the full set was active somewhere.
Shiga inhibitor: inhibitors of Shiga toxin in Vero cells | hit rate 9.2% among 290,000 | AID 2315 | inhibition, % at 38.7 µM | Vero cells, Shiga toxin protein synthesis inhibition reporter; in the data active = inhibition mostly above about 28%, no sharp cut-off; inactive = mostly below about 43%
Lassa entry inh: blocks Lassa virus binding to or entry into cells; Lassa virus pseudotype entry inhibition, cell reporter; AID 540256; Potency, µM (highest dose often 37.9 µM), actives largely listed as inhibitors; hit rate 1.2% among 300,000; calls by dose curve; tested in HEK293 cells; also: nearly all actives have a fitted effect of over 50% in size
Cycloheximide cs: affects cycloheximide protein synthesis inhibition readout, counter-screen; cell reporter, cycloheximide protein synthesis inhibition counterscreen; AID 2314; max response, %; hit rate 12% among 300,000; in the data active = max response mostly above about 13%, no sharp cut-off; inactive = mostly below about 14%; also: read at 38.3 µM for the half of the compounds with a filed dose
MARV entry inh: inhibitors of Marburg virus binding or cell entry; Marburg virus pseudotyped entry inhibition, cell reporter; Potency, µM (top dose mostly 37.8 µM), actives largely listed as inhibitors; hit rate 1.8% among 300,000; AID 540276; calls by dose curve; tested in HEK293 cells
Of the large screens only hits and unclear results are named; the others gave an inactive call.

c1cnc2c(SCc3ccc(-c4nnco4)cc3)cccc2c1	Shiga inhibitor 68, Cycloheximide cs 39, MARV entry inh inconclusive
O=C(NCCc1ccccc1Cl)c1sc2ncccc2c1-n1cccc1	none (no result: Shiga inhibitor, Cycloheximide cs, MARV entry inh)
CC(=O)c1ccc(OCC(O)CN2CCN(Cc3ccccc3)CC2)cc1 (stereo unspecified)	none (no result: Lassa entry inh, MARV entry inh)
Cc1ccc(C(=O)Nc2ccc(F)cc2F)o1	Cycloheximide cs 43.8, MARV entry inh inconclusive
CCOC(=O)Cc1csc(NC(=O)c2cc(OC)cc(OC)c2)n1	none
COc1ccc(NC(=O)CCCC(=O)c2ccccc2)c(OC)c1	Cycloheximide cs 16.3 (no result: Lassa entry inh, MARV entry inh)
N#Cc1ccc(-c2csc(NC(=O)/C=C/c3cccs3)n2)cc1	MARV entry inh inconclusive
CC(=O)Nc1ccc(SCC(=O)c2cc(C)n(Cc3cccs3)c2C)cc1	Shiga inhibitor 101, Lassa entry inh inconclusive, Cycloheximide cs 77, MARV entry inh inconclusive
Cc1cccc(/C=N\NC(=O)c2csnn2)c1	Shiga inhibitor 88, Cycloheximide cs 74
CN(CC(=O)N1CCCCCC1)S(=O)(=O)c1ccc(F)cc1	Shiga inhibitor 105, Cycloheximide cs 39, MARV entry inh inconclusive
Fc1ccc(NC(=S)NCCc2ccccn2)cc1	none
CCOC(=O)c1nc(C)n(-c2cc(Cl)ccc2Cl)n1	none
CC(=O)c1c(C)[nH]c(C2=NNC(=NCc3ccccc3)SC2)c1C	none (no result: Lassa entry inh, MARV entry inh)
CN(C)C1(CNC(=O)c2ccc(Cl)c(S(=O)(=O)NCc3ccco3)c2)CCCCC1	Cycloheximide cs 23, MARV entry inh inconclusive
CC[C@H](C)[C@H](NC(=O)[C@H](CO)NC(=O)[C@H](CC(C)C)NC(=O)[C@H](CO)NC(=O)[C@@H]1CCCN1C(=O)[C@H](CC(N)=O)NC(=O)[C@@H](N)CC(=O)O)C(=O)N[C@@H](CC(=O)O)C(=O)N[C@@H](CC(C)C)C(=O)N[C@H](C(=O)N[C@@H](Cc1ccccc1)C(=O)N[C@@H](Cc1cnc[nH]1)C(=O)N[C@@H](CC(C)C)C(=O)N[C@@H](CC(C)C)C(=O)N[C@@H](CCCNC(=N)N)C(=O)N[C@H](C(=O)N[C@@H](CC(C)C)C(=O)N[C@@H](CC(C)C)C(=O)N[C@@H](CCC(=O)O)C(=O)N[C@@H](CC(C)C)C(=O)N[C@@H](C)C(=O)N[C@@H](CCCNC(=N)N)C(=O)N[C@H](C(=O)N[C@@H](CCC(N)=O)C(=O)N[C@@H](CO)C(=O)N[C@@H](CCC(N)=O)C(=O)N[C@@H](CCCNC(=N)N)C(=O)N[C@@H](CCC(=O)O)C(=O)N[C@@H](CCCNC(=N)N)C(=O)N[C@@H](C)C(=O)N[C@@H](CCC(=O)O)C(=O)N[C@@H](CCC(N)=O)C(=O)N[C@@H](CC(N)=O)C(=O)N[C@@H](CCCNC(=N)N)C(=O)N[C@H](C(=O)N[C@H](C(=O)N[C@@H](Cc1ccccc1)C(=O)N[C@@H](CC(=O)O)C(=O)N[C@@H](CO)C(=O)N[C@H](C(N)=O)C(C)C)[C@@H](C)CC)[C@@H](C)CC)[C@@H](C)O)[C@@H](C)O)[C@@H](C)O	Shiga inhibitor 17 (no result: Lassa entry inh, MARV entry inh)
O=C(N/C(=C/c1cccc([N+](=O)[O-])c1)C(=O)N1CCCCCC1)c1cccs1	none
O=S(=O)(/C=C/c1ccccc1)N1CCN(c2cccc(Cl)c2)CC1	none
CN(C)c1oc(COc2ccccc2F)nc1C#N	Shiga inhibitor 59.0, Lassa entry inh inconclusive, Cycloheximide cs 29.2
O=C(NCc1ccco1)c1cc(-c2ccc3c(c2)OCO3)on1	Shiga inhibitor 109, Cycloheximide cs 42, MARV entry inh inconclusive
CCOc1ccc(NC(=O)CN(c2ccc(OC)cc2)S(C)(=O)=O)cc1	Shiga inhibitor 121, Lassa entry inh inconclusive, Cycloheximide cs 98
Cc1ccc(NC(=O)COC(=O)c2ccc3c(c2)OCO3)cc1S(=O)(=O)N1CCCCC1	none
COC1=C[C@H](C(=O)NCc2ccccc2)[C@H](C)[C@@H](c2ccccc2)CC1=O	none (no result: Shiga inhibitor, Lassa entry inh, Cycloheximide cs)
Cc1ccc(S(=O)(=O)Oc2ccc3ccc(O)cc3c2)cc1	Cycloheximide cs 29 (no result: Shiga inhibitor, Lassa entry inh, MARV entry inh)
CCOc1ccccc1NS(=O)(=O)c1cc2[nH]c(=O)c(=O)[nH]c2cc1C	none (no result: Shiga inhibitor, Cycloheximide cs, MARV entry inh)
O=C(NCCc1ccccc1)c1ccc2c(c1)OCCCO2	Lassa entry inh inconclusive, MARV entry inh inconclusive
O=C(CSc1nnc(SCc2ccc(Cl)cc2)s1)N/N=C/c1ccc(C(=O)O)cc1	none
CC1(C)[C@H]2CC[C@]1(C)[C@H](NC(=O)CCN1CCCCC1)C2	none (no result: Shiga inhibitor, Lassa entry inh, Cycloheximide cs)
COc1ccc(-n2ncc3c2CC(C)(C)CC3NC(=O)c2ccoc2C)cc1 (stereo unspecified)	Cycloheximide cs 16.7, MARV entry inh inconclusive
COc1ccc(OCC(=O)N2CCC(n3nccc3NC(=O)C3CC3)CC2)cc1	none (no result: Lassa entry inh, MARV entry inh)
COCC(C)n1c(C)cc(C(=O)COC(=O)/C=C/c2cccc(F)c2)c1C (stereo unspecified)	MARV entry inh inconclusive
C[C@H](NC(=O)[C@@H](N)Cc1ccc(O)cc1)C(=O)NCC(=O)N[C@H]1CSSC[C@@H](C(=O)O)NC(=O)[C@H](CO)NC(=O)[C@H]([C@@H](C)O)NC(=O)[C@H](Cc2ccccc2)NC(=O)[C@H]([C@@H](C)O)NC(=O)[C@H](CCCCN)NC(=O)[C@H](Cc2c[nH]c3ccccc23)NC(=O)[C@H](Cc2ccccc2)NC(=O)[C@H](Cc2ccccc2)NC(=O)[C@H](CC(N)=O)NC(=O)[C@H](CCCCN)NC1=O	none (no result: Lassa entry inh, MARV entry inh)
COc1ccccc1NC(=O)c1ccc(CN(c2cc(Cl)ccc2C)S(=O)(=O)c2ccccc2)cc1	MARV entry inh inconclusive
CCOC(=O)c1ccc(NC(=S)NCc2ccco2)cc1	Shiga inhibitor 63.4 (no result: Lassa entry inh, MARV entry inh)
CCC[C@@H]1Cc2c(sc3nc(SC)nc(N)c23)CO1	none (no result: Shiga inhibitor, Lassa entry inh, Cycloheximide cs)
Cc1ccc2c(=O)c(C(=O)c3cccc(Cl)c3)cn(CC(=O)Nc3ccccc3C(F)(F)F)c2n1	none (no result: Shiga inhibitor, Cycloheximide cs, MARV entry inh)
NS(=O)(=O)c1ccc(CCNC(=O)c2cc(-c3cccs3)nc3ccccc23)cc1	Lassa entry inh inconclusive, MARV entry inh 7.94µM
CC(C)CC(=O)Nc1ccc(C(=O)CN2CCC(C)CC2)cc1	none
CCNc1nc(-c2ccc(Cl)cc2)cs1	Shiga inhibitor 81, Lassa entry inh inconclusive, Cycloheximide cs 52, MARV entry inh inconclusive
Cc1ccc(S(=O)(=O)Nc2ccnc(-c3cccnc3)n2)cc1	none
Cc1cccc(C(=O)NCCNC(=O)c2ccco2)c1	none
COc1ccc(NC(=O)Nc2ncccc2C)cc1	Shiga inhibitor 63, Cycloheximide cs 20
O=C(Nc1cc(Cl)ccc1O)c1cc(-c2ccco2)on1	Shiga inhibitor 79.7, Cycloheximide cs 39.8
CSc1nsc(SCC(=O)Nc2ccccc2F)n1	Shiga inhibitor 58, Cycloheximide cs 31, MARV entry inh inconclusive (no result: Lassa entry inh)
Cc1ccccc1CN(C)C(=O)CNC(=O)c1ccc2ccccc2c1	none
C=CCNCCOCCOc1ccc(Cl)cc1C(C)(C)C	MARV entry inh inconclusive
CCOc1ccc2nc(N3CCCC(C(=O)NCC4CCCO4)C3)sc2c1 (stereo unspecified)	Shiga inhibitor 75.1, Cycloheximide cs 44.8 (no result: Lassa entry inh, MARV entry inh)
O=C1CC(c2nc3ccccc3[nH]2)CN1c1cccc(Cl)c1 (stereo unspecified)	none (no result: Shiga inhibitor, Cycloheximide cs)
CCOc1ccc(C(=O)Nc2ccc(N3CCN(C)CC3)cc2)cc1	none (no result: Lassa entry inh, MARV entry inh)
COC(=O)c1sc2nc3c(cc2c1N)CCCC3	Shiga inhibitor 99, Cycloheximide cs 39, MARV entry inh inconclusive
COc1cccc(OCc2cc(C(=O)N(C)Cc3nc(C)cs3)no2)c1	Shiga inhibitor 107.6, Lassa entry inh inconclusive, Cycloheximide cs 55.6
Cc1cc(OCC(=O)Nc2ccncc2)ccc1Br	none
Fc1ccc(/C=C/c2nnc(-c3cccs3)o2)cc1	Shiga inhibitor 75, Cycloheximide cs 31, MARV entry inh inconclusive
CCC(CC)C(=O)c1c[nH]c(C(=O)NCC2CCCO2)c1 (stereo unspecified)	Lassa entry inh 7.1µM
O=C1c2ccccc2C(O)(c2ccccc2)N1c1ccncc1 (stereo unspecified)	none (no result: Lassa entry inh, MARV entry inh)
Cc1ccsc1C(=O)OCc1nc2ccsc2c(=O)[nH]1	none (no result: Shiga inhibitor, Cycloheximide cs)
COc1cccc(C(=O)Nc2ccc(-n3nncc3C(C)(C)C)cc2)c1	Shiga inhibitor 64, Cycloheximide cs 21
CNC(=O)c1csc(-c2ccc(C)cc2)n1	Shiga inhibitor 45, Cycloheximide cs 24
CC(=O)c1cn(CCCOc2ccccc2)c2ccccc12	Cycloheximide cs 21 (no result: Lassa entry inh, MARV entry inh)
O=C(Nc1nc(-c2ccccc2)cs1)NC1CCCCC1	Shiga inhibitor 48, Lassa entry inh inconclusive, Cycloheximide cs 34, MARV entry inh inconclusive
CCCCNC(=O)COc1ccccc1[N+](=O)[O-]	Shiga inhibitor 76.9, Cycloheximide cs 24.7
CCOC(=O)Cc1csc(NC(=O)COc2ccc(C)c(C)c2)n1	Shiga inhibitor 41, Cycloheximide cs 33
Cc1ccc(C(=O)Nc2ccc(C)c(S(=O)(=O)Nc3ccccc3Cl)c2)s1	Lassa entry inh 5.17µM
O=C(/C=C/c1ccc(Cl)cc1)Nc1ccc(N2CCOCC2)cc1	none
NNC(=O)c1ccccc1OCc1ccccc1	Shiga inhibitor 38, Cycloheximide cs 17 (no result: Lassa entry inh, MARV entry inh)
CCOc1ccc(NC(=O)CN2C(=O)C(c3ccccc3)=NC23CCCCCC3)cc1	MARV entry inh inconclusive (no result: Shiga inhibitor, Cycloheximide cs)
